Results filed as inconclusive are left out. Entries that show only a call come without a potency. The source made the active and inactive calls. Calls come from the whole dose curve; as a rule, active = well fitted inhibition curve with a large enough effect; inconclusive = small, poorly fitted or top-dose-only effect; inactive = flat fitted curve, though single readings scatter. Peptide text beside a SMILES is read from it.
Key:
Test in all cases: qHTS profiling for inhibitors of Plasmodium falciparum proliferation (AID 504749); note: nearly all actives have a fitted effect of over 60% in size
Conditions in all cases: P. falciparum in erythrocytes, SYBR Green DNA, 72 h; series mostly up to 28.7 µM
ATS189 = system: ATS189
Outline: (§1)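 Readout was DNA-dye fluorescence from lysed cultures, ex 485/em 535 nm. Parasitized red cells had grown 72 h with compound; data scaled between 0.29 uM artemisinin and DMSO wells and corrected using vehicle-only plates.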

ATS95 = system: ATS95
Outline: as §1

C2A = system: C2A
Outline: as §1

CP185 = system: CP185
Outline: as §1

CP191 = system: CP191
Outline: as §1

CP192 = system: CP192
Outline: as §1

CP194 = system: CP194
Outline: as §1

CP201 = system: CP201
Outline: as §1

CP203 = system: CP203
Outline: as §1

CP211 = system: CP211
Outline: as §1

CP215 = system: CP215
Outline: as §1

CP217 = system: CP217
Outline: as §1

CP237 = system: CP237
Outline: as §1

CP238 = system: CP238
Outline: as §1

CP247 = system: CP247
Outline: as §1

CP250 = system: CP250
Outline: as §1

CP252 = system: CP252
Outline: as §1

CP256 = system: CP256
Outline: as §1

CP260 = system: CP260
Outline: as §1

CP262 = system: CP262
Outline: as §1
Potency is the fitted concentration of half-maximal effect.

SMILES	Potency (ATS189)	Potency (ATS95)	Potency (C2A)	Potency (CP185)	Potency (CP191)	Potency (CP192)	Potency (CP194)	Potency (CP201)	Potency (CP203)	Potency (CP211)	Potency (CP215)	Potency (CP217)	Potency (CP237)	Potency (CP238)	Potency (CP247)	Potency (CP250)	Potency (CP252)	Potency (CP256)	Potency (CP260)	Potency (CP262)
O=C(O)c1cc(=O)c2c(OCC(O)COc3cccc4oc(C(=O)O)cc(=O)c34)cccc2o1	inactive	inactive	inactive	inactive	inactive	inactive	inactive	inactive	inactive	inactive	inactive	inactive	inactive	inactive	inactive	inactive	inactive	inactive	inactive	inactive
CN1C(C(=O)Nc2ccccn2)=C(O)c2sccc2S1(=O)=O	inactive	inactive	inactive	inactive	inactive	inactive	inactive	inactive	inactive	inactive	inactive	inactive	inactive	inactive	inactive	inactive	inactive	inactive	inactive	inactive
Cc1c(OCC(F)(F)F)ccnc1CS(=O)c1nc2ccccc2[nH]1 (stereo not given)	inactive	inactive	inactive	inactive	inactive	inactive	inactive	inactive	inactive	inactive	inactive	inactive	inactive	inactive	inactive	inactive	inactive	inactive	inactive	inactive
CC(C)[C@H](N)C(=O)OCCOCn1cnc2c(=O)[nH]c(N)nc21	inactive	inactive	inactive	inactive	inactive	inactive	inactive	inactive	inactive	inactive	inactive	inactive	inactive	inactive	inactive	inactive	inactive	inactive	inactive	inactive
CCN(CCO)CCCC(C)Nc1ccnc2cc(Cl)ccc12 (stereo not given)	inactive	inactive	inactive	inactive	inactive	inactive	inactive	inactive	inactive	inactive	inactive	inactive	inactive	inactive	inactive	inactive	inactive	inactive	inactive	inactive
CCCc1cc(=O)[nH]c(=S)[nH]1	inactive	inactive	inactive	inactive	inactive	inactive	inactive	inactive	inactive	inactive	inactive	inactive	inactive	inactive	inactive	inactive	inactive	inactive	inactive	inactive
N=C(N=C(N)N)N1CCOCC1	inactive	inactive	inactive	inactive	inactive	inactive	inactive	inactive	inactive	inactive	inactive	inactive	inactive	inactive	inactive	inactive	inactive	inactive	inactive	inactive
O=C(O)c1cccnc1Nc1cccc(C(F)(F)F)c1	inactive	inactive	inactive	inactive	inactive	inactive	inactive	inactive	inactive	inactive	inactive	inactive	inactive	inactive	inactive	inactive	inactive	inactive	inactive	inactive
COC(=O)[C@H](Cc1ccccc1)NC(=O)[C@@H](N)CC(=O)O (H-Asp-Phe-OMe)	inactive	inactive	inactive	inactive	inactive	inactive	inactive	inactive	inactive	inactive	inactive	inactive	inactive	inactive	inactive	inactive	inactive	inactive	inactive	inactive
CN(C)c1ccc2nc3ccc(=[N+](C)C)cc-3sc2c1	79.4 nM (active)	70.8 nM (active)	141 nM (active)	89.1 nM (active)	79.4 nM (active)	67.5 nM (active)	75.7 nM (active)	67.5 nM (active)	33.8 nM (active)	60.1 nM (active)	120 nM (active)	89.1 nM (active)	12.6 nM (active)	100 nM (active)	141 nM (active)	141 nM (active)	89.1 nM (active)	63.1 nM (active)	25.1 nM (active)	19 nM (active)
O=C(NC(Cc1cc(=O)[nH]c2ccccc12)C(=O)O)c1ccc(Cl)cc1 (stereo not given)	inactive	inactive	inactive	inactive	inactive	inactive	inactive	inactive	inactive	inactive	inactive	inactive	inactive	inactive	inactive	inactive	inactive	inactive	inactive	inactive
N[C@@H](Cc1cc(I)c(Oc2cc(I)c(O)c(I)c2)c(I)c1)C(=O)O	inactive	inactive	inactive	inactive	inactive	inactive	inactive	inactive	inactive	inactive	inactive	inactive	inactive	inactive	inactive	inactive	inactive	inactive	inactive	inactive
Nc1ccc(S(N)(=O)=O)cc1	inactive	inactive	inactive	inactive	inactive	inactive	inactive	inactive	inactive	inactive	inactive	inactive	inactive	inactive	inactive	inactive	inactive	inactive	inactive	inactive
Cc1ccc(C)c(OCCCC(C)(C)C(=O)O)c1	inactive	inactive	inactive	inactive	inactive	inactive	inactive	inactive	inactive	inactive	inactive	inactive	inactive	inactive	inactive	inactive	inactive	inactive	inactive	inactive
CC1(C)NC(=O)N(c2ccc([N+](=O)[O-])c(C(F)(F)F)c2)C1=O	inactive	inactive	inactive	inactive	inactive	inactive	inactive	inactive	inactive	inactive	inactive	inactive	inactive	inactive	inactive	inactive	inactive	inactive	inactive	inactive
COc1ccc(C2(C#N)CCC(C(=O)O)CC2)cc1OC1CCCC1 (stereo not given)	inactive	inactive	inactive	inactive	inactive	inactive	inactive	inactive	inactive	inactive	inactive	inactive	inactive	inactive	inactive	inactive	inactive	inactive	inactive	inactive
C=CCc1cc(OC)c(O)c(C(=O)NCCO)c1	inactive	inactive	inactive	inactive	inactive	inactive	inactive	inactive	inactive	inactive	inactive	inactive	inactive	inactive	inactive	inactive	inactive	inactive	inactive	inactive
Cc1cccc(C)c1OCC(=O)N[C@@H](Cc1ccccc1)[C@@H](O)C[C@H](Cc1ccccc1)NC(=O)[C@H](C(C)C)N1CCCNC1=O	3980 nM (active)	3980 nM (active)	11200 nM (active)	10000 nM (active)	5620 nM (active)	6750 nM (active)	7570 nM (active)	10700 nM (active)	6010 nM (active)	7570 nM (active)	6010 nM (active)	3980 nM (active)	2820 nM (active)	5010 nM (active)	7080 nM (active)	7080 nM (active)	4470 nM (active)	11200 nM (active)	3980 nM (active)	9530 nM (active)
CCCCN(CCCC)CCC(O)c1cc2c(Cl)cc(Cl)cc2c2cc(C(F)(F)F)ccc12 (stereo not given)	5.6 nM (active)	7.9 nM (active)	25.1 nM (active)	28.2 nM (active)	12.6 nM (active)	10.2 nM (active)	32.2 nM (active)	51 nM (active)	22.8 nM (active)	64.2 nM (active)	28.7 nM (active)	12.6 nM (active)	5.6 nM (active)	7.9 nM (active)	17.8 nM (active)	31.6 nM (active)	15.8 nM (active)	141 nM (active)	6.3 nM (active)	18.1 nM (active)
CC1(C)CCC(C)(C)c2cc(NC(=O)c3ccc(C(=O)O)cc3)ccc21	inactive	inactive	inactive	inactive	inactive	inactive	inactive	inactive	inactive	inactive	inactive	inactive	inactive	inactive	inactive	inactive	inactive	inactive	inactive	inactive
CCC1=C(C)CN(C(=O)NCCc2ccc(S(=O)(=O)NC(=O)NC3CCC(C)CC3)cc2)C1=O (stereo not given)	inactive	inactive	inactive	inactive	inactive	inactive	inactive	inactive	inactive	inactive	inactive	inactive	inactive	inactive	inactive	inactive	inactive	inactive	inactive	inactive
O=C(O)c1cccc(-c2noc(-c3ccccc3F)n2)c1	inactive	inactive	inactive	inactive	inactive	inactive	inactive	inactive	inactive	inactive	inactive	inactive	inactive	inactive	inactive	inactive	inactive	inactive	inactive	inactive
CCCOc1ccc2nc(NC(=O)OC)[nH]c2c1	inactive	inactive	inactive	inactive	inactive	inactive	inactive	inactive	inactive	inactive	inactive	inactive	inactive	inactive	inactive	inactive	inactive	inactive	inactive	inactive
COc1cc(OC)c(C(=O)CCCN2CCCC2)c(OC)c1	inactive	inactive	inactive	inactive	inactive	inactive	inactive	inactive	inactive	inactive	inactive	inactive	inactive	inactive	inactive	inactive	inactive	inactive	inactive	inactive
COc1cc2c(cc1OC)C1CC(=O)C(CC(C)C)CN1CC2 (stereo not given)	inactive	inactive	inactive	inactive	inactive	inactive	inactive	inactive	inactive	inactive	inactive	inactive	inactive	inactive	inactive	inactive	inactive	inactive	inactive	inactive
CS(=O)(=O)OCCCCOS(C)(=O)=O	inactive	inactive	inactive	inactive	inactive	inactive	inactive	inactive	inactive	inactive	inactive	inactive	inactive	inactive	inactive	inactive	inactive	inactive	inactive	inactive
